Screens from PubChem.
Rows were chosen to be rich in hits. Some 7.3% of all compounds tested hit in one or more screens of this group.
SMN2 splice enh: qHTS Assay for Enhancers of SMN2 Splice Variant Expression. HEK293 SMN2-luciferase splicing reporter, luminescence, 30-36 h. Potency, µM (top dose mostly 46.1 µM), for the others: at the highest dose activity change, positive = activation, actives largely listed as activators. actives 2.8% (n = 210,000). AID 1458, 2008; further: % of control where 0% means no effect; nearly all actives have a fitted effect of over 55% in size
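HEK293 cells carry an SMN2 […]–luciferase reporter in which exon 7 inclusion puts luciferase in frame. Cells were plated 10-12 h before compound addition, then incubated 30-36 h at 37C. ONE-Glo luminescence was read; sodium butyrate at 4.5 mM final served as control.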
uPA generation: qHTS for Inhibitors of Cell Surface uPA Generation; cell surface uPA generation assay, qHTS; Potency, µM (series often up to 38.3 µM), for inactives: at the highest dose activity change, negative = inhibition, hits mostly inhibitors; actives 0.31% (n = 330,000); active means well fitted inhibition curve with a large enough effect; inconclusive means small, poorly fitted or top-dose-only effect; inactive means no such curve, though single readings can be large or run the other way; tested in mouse RAW 264.7 cells; further: on the % scale 0 is the no-effect control and ±100 the full control effect; nearly all actives have a fitted effect of over 55% in size
FLuc modulator: qHTS profiling assay for firefly luciferase inhibitor/activator using purifed enzyme and Km concentrations of substrates (counterscreen for miR-21 project); Luciferin 4-monooxygenase (Photinus pyralis), P08659; purified FLuc, Km substrates, luminescence inhibition; Potency, µM (titrated, usually from 57.5 µM), for the others: at the highest dose activity change, negative = inhibition, most hits filed as inhibitors; actives 6.9% (n = 360,000);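 further: plate controls were vehicle for no effect and reference inhibitor for full effect; nearly all actives have a fitted effect of over 55% in size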
Target sequence (P08659 whole entry, looked up): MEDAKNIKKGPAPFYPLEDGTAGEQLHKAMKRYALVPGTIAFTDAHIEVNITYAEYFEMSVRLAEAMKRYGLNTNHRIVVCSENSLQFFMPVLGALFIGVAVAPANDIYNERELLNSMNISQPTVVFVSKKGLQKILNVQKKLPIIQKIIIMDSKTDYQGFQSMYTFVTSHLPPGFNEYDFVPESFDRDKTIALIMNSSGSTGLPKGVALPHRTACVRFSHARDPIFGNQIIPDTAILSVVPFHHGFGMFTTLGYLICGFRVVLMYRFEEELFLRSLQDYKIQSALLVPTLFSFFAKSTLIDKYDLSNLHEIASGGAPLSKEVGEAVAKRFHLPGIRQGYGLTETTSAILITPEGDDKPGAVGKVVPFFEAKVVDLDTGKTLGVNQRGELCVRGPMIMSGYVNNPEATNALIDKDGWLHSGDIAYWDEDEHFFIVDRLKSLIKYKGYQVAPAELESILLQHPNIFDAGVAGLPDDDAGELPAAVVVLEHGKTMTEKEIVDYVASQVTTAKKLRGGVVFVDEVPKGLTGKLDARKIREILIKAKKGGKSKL
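Biochemical qHTS of compounds, final roughly 60 µM downward over six points, against 10 nM purified firefly luciferase using Km concentrations of substrates (10 uM D-luciferin, 10 uM ATP) in Tris acetate pH 7.5 buffer; luminescence output.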
ELG1 genotoxic: qHTS screen for small molecules that induce genotoxicity in human embryonic kidney (HEK293T) cells expressing luciferase-tagged ELG1. HEK293T ELG1-luciferase reporter, luminescence, 16 h. Potency, µM (highest dose often 46 µM), without a hit: top-dose activity change, positive = activation, actives largely listed as activators. actives 1.3% (n = 330,000). AID 504466, 2011; further: % of control where 0% means no effect; nearly all actives have a fitted effect of over 60% in size
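After overnight (16 hr) compound treatment at 37 °C, ELG1-luciferase HEK293T cells were lysed with ONE-Glo; luminescence quantified 30 min later at room temperature.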
NPC1 prom act: qHTS Assay for NPC1 Promoter Activators. Huh7 NPC1 promoter luciferase reporter, 24 h. Potency, µM (highest dose often 9.22 µM), inactives show top-dose activation, actives largely listed as activators. actives 2.4% (n = 320,000); further: % of control where 0% means no effect; nearly all actives have a fitted effect of over 60% in size
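Cells: Huh7 expressing luciferase under the NPC1 promoter, 1500/well. Seeded 2 h, compound added, incubated 24 h at 37 °C. Luciferase reagent, 10 min ambient, then luminescence.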
Rab9 promoter act: qHTS Assay for Rab9 Promoter Activators. Huh7 Rab9 promoter-luciferase reporter, luminescence, 24 h. Potency, µM (series often up to 9.22 µM), inactives show at the highest dose activation, negative = inhibition, hits mostly activators. actives 2.8% (n = 320,000); further: % of control where 0% means no effect; nearly all actives have a fitted effect of over 60% in size
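Huh7 cells stably carrying a Rab9 promoter-luciferase reporter, 1500 cells per well in OP-MEM I with 10% FBS, treated with compound 24 hours at 37C. Luciferase activity read by luminescence after 10 minutes with Amplite reagent.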
An asterisk follows results filed as active; ? = inconclusive; . = no result given; [ ] = dose if it differs, or a comment. Unless noted, the call rests on the fitted dose curve; in most records, active means well fitted curve in the direction sought with a large enough effect; inconclusive means small, poorly fitted or top-dose-only effect, or another doubt; inactive means no such curve, though single readings can be large; an effect the other way counts as inactive or inconclusive. Potency means the concentration at half of the fitted maximal effect.

SMILES	SMN2 splice enh	uPA generation	FLuc modulator	ELG1 genotoxic	NPC1 prom act	Rab9 promoter act
O=C(CCNC(=O)N1CCn2c1nc1ccccc12)NCc1ccc(Cl)cc1	.	-11%	-2%	-5%	-3%	-2%
COc1ccc(C(=O)/C=C/c2ccccc2OC)c(OC(=O)c2ccc([N+](=O)[O-])cc2)c1	.	-15%	.	.	.	.
Cc1ccc(-n2nnc(-c3cc4ccccc4nc3Cl)n2)cc1	.	0%	6µM*	?	?	4.5µM*
CC1=c2c(oc3cc(O)c(Nc4c(C)cc(O)cc4O)c(C)c23)=CC(=O)C1=Nc1c(C)cc(O)cc1O	-22%[9.22 µM]	.	.	.	.	.
COc1ccccc1NC(=O)c1cc2ccccc2o1	22µM*	-7%	6.7µM*	?	?	?
COc1ccc(OCC(=O)OC(C)CN2CCOCC2)cc1 (stereo not given)	2.8µM*	4%	2%	2%	-2%	-3%
Cc1ccc(N=Cc2cc(C)n(C3CCCC3)c2C)cc1	11%	.	11µM*	0%	6%	-6%
Cn1cc(C(=O)N/N=C/c2ccc3c(c2)OCO3)c2ccccc21	.	-15%	8.5µM*	10%	?	?
COc1ccc(N(C)S(=O)(=O)c2ccc3c(c2)n(C)c(=O)c(=O)n3C)cc1	-5%	.	0%	.	.	.
CC(C)N1CCc2c(sc(NC(=O)c3nc4ccccc4s3)c2C(N)=O)C1	-9%	.	17µM*	1%	0%	-1%
CCc1ccc(-n2c(CCC(=O)O)ccc2-c2cccs2)cc1	2%	.	13µM*	.	.	.
CCn1c2ccccc2c2cc(NC(=O)c3cc(OC)c(OC)c(OC)c3)ccc21	-34%	-9%	-13%	4%	-8%	-23%
Cc1ccc(N2C(=O)c3n[nH]c(C)c3C2c2ccc(Cl)cc2)cc1 (stereo not given)	?	.	9.5µM*	.	.	.
COc1ccc(-c2cc3ccccc3oc2=O)cc1NC(=S)NC(=O)c1ccc2c(c1)OCCO2	-15%	-1%	?	?	15%	2%
Cc1ccc(C(=O)CN2C(=O)c3ccccc3S2(=O)=O)cc1	.	-10%	?	-6%	-37%	-40%
Cc1cc(C(=O)CS(=O)(=O)c2ccccc2)cc(C)c1O	.	0%	?	?	28%	26%
COc1cc(/C=C2/C(=N)N3C(=NC2=O)SN=C3S(C)(=O)=O)ccc1OS(=O)(=O)c1ccc(C)cc1	.	?	-19%	-1%[9.26 µM]	0%	0%
COc1ccc(C(=O)Nc2nnc(C(F)(F)F)s2)cc1	5µM*	-3%	5.4µM*	?	1.8µM*	2.5µM*
Cc1ccc(C)c(-c2cc(C(=O)Nc3cccnc3)c3ccccc3n2)c1	.	-15%	1%	-15%	-1%	11%
Cc1ccc(C(=O)c2oc3ccccc3c2NC(=O)c2cc(=O)c3ccccc3o2)cc1	3%	.	-2%	.	.	.
COc1cc(C(=O)N/N=C/c2cccc(Oc3ccccc3)c2)ccc1O	.	-8%	17µM*	5%	-4%	4%
COc1cccc(CN(C(=O)COc2ccc(Cl)c(C)c2)C2CCS(=O)(=O)C2)c1 (stereo not given)	-3%	.	1%	.	.	.
COc1ccc(C(=O)N(Cc2ccccc2)c2cccc(C)c2)cc1	.	-5%	-1%	15µM*	?	?
O=C(NC1CCCC1)c1ccc(CSc2nc3ccncc3n2Cc2cccc(F)c2)cc1	-1%	.	-19%	.	.	.
Cc1ccc(C)c(Cn2c3ccccc3c3cnn(CC(=O)NC4CCCCCC4)c(=O)c32)c1	8%	.	-1%	.	.	.
SMILES	SMN2 splice enh	uPA generation	FLuc modulator	ELG1 genotoxic	NPC1 prom act	Rab9 promoter act
CCOC(=O)CNC(=O)CSc1cn(CC(=O)N2CCCCCC2)c2ccccc12	.	.	-2%	.	.	.
O=C(Cc1csc(NC(=O)Nc2cccc(Cl)c2)n1)NCc1cccnc1	.	6%	6.7µM*	-8%	11%	14%
Cc1cccc(/C=C/c2nc3ccccc3c(=O)[nH]2)c1	4.5µM*	-12%	1.1µM*	8.2µM*	?	?
CCOC(=O)c1sc(=NC(=O)c2ccc(OC(C)C)cc2)n(C)c1C	-5%	10%	-3%	5%	-18%	1%
O=C(COc1ccc2c(c1)OCO2)Nc1nccs1	.	-1%	1.7µM*	2.3µM*	0.4µM*	0.45µM*
COc1ccc(C2CC(=O)c3sc(NC(C)=O)nc3C2)cc1 (stereo not given)	-13%	12%	27µM*	?	26%	24%
C/C(=N\NC(=O)COc1ccc(C(C)(C)C)cc1)c1ccc2c(c1)OCCO2	1%	1%	19µM*	-1%	-3%	-1%
Cc1ccc(NC(=O)c2cnc3ccccc3n2)cc1C	.	5%	2.4µM*	?	0.2µM*	0.5µM*
Cc1cc(C(=O)COC(=O)C23CC4CC(CC(O)(C4)C2)C3)c(C)n1C	.	-4%	.	8.2µM*	.	.
COc1ccc(C(=O)Nc2nc3ccccc3[nH]2)cc1OC	11µM*	.	15µM*	?	2.8µM*	2.8µM*
Cc1ccc(OCC(=O)Nc2ccccc2-c2ccccc2)cc1	?	-3%	15µM*	?	?	?
COc1ccccc1OCC(=O)NCCS(=O)(=O)N1CCN(c2ccccc2OC)CC1	.	.	-3%	.	.	.
CCCCC/C=C\C/C=C\C/C=C\CCCCCCC(=O)NCC(=O)O	8%	.	.	.	.	.
CCOc1ccc(CCNC(=O)c2ccc(CSCc3ccccc3C)o2)cc1OCC	.	.	-12%	.	.	.
CCOc1ccc(CNC(=O)CCCn2c(=O)c3cccn3c3cccnc32)cc1	.	.	-7%	.	.	.
N#C/C(=C/c1ccc(O)c(O)c1)c1nc2ccccc2[nH]1	.	?	6.7µM*	18%	0%	-5%
O=c1c(C=NCCCO)c(-c2ccccc2)[nH]n1-c1nc2ccccc2s1	.	?	15µM*	11%	0%	-12%
O=C(O)c1ccc2cc(-c3ccc(O)c(C45CC6CC(CC(C6)C4)C5)c3)ccc2c1	-80%	.	.	.	.	.
Cc1ccc(C(=O)Nc2ccc3oc(-c4cccnc4)nc3c2)c(Cl)c1	-5%	.	?	.	.	.
CC1CCc2c(sc3nnn(CCCCOc4ccc(Cl)cc4)c(=O)c23)C1 (stereo not given)	15%	.	4%	.	.	.
O=[N+]([O-])c1cccc(-c2nc3ccc([N+](=O)[O-])cc3[nH]2)c1	-73%	-9%	?	-4%	21%	4µM*
Cc1cccc(-n2ccnc2SCC(=O)Nc2nccs2)c1	.	7%	?	15%	?	3.5µM*
COCCNc1oc(/C=C/c2ccccc2)nc1C#N	.	1%	11µM*	18µM*	?	3.5µM*
Cc1ccccc1CNC(=O)Cc1ccccc1[N+](=O)[O-]	14µM*	-6%	17µM*	?	?	4µM*
CC(C)(C)C(=O)N/C(N)=N/c1nc2ccccc2o1	.	-8%	3%	?	0.89µM*	0.45µM*
